This note sets out measurements from PubChem BioAssay (Tox21).

“And” between values parts separate entries of the source, which are not always exact repeats. Identical values can stand only once. Inconclusive results are not listed. Some compounds were tested as several samples or in several runs, with calls that do not always agree. The source made the active and inactive calls. Calls come from the whole dose curve.

In assay [1] the target is Acetylcholinesterase (Homo sapiens) (UniProt P22303). Kind of assay: Acetylcholinesterase (AChE) small molecule antagonists: colormetric cell-based qHTS assay (AID 1347395). Note: nearly all actives have a fitted effect of over 30% in size. Note: potency is the fitted concentration of half-maximal effect. The gist of the method: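 Homogeneous whole-cell format. SH-SY5Y cells seeded overnight, dosed with compound (30 min, 37 C, 5% CO2), then given DTNB/acetylthiocholine cocktail for 90 min at 37 C; colorimetric signal.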
Acetylcholinesterase (Homo sapiens), sequence (P22303 whole entry, looked up): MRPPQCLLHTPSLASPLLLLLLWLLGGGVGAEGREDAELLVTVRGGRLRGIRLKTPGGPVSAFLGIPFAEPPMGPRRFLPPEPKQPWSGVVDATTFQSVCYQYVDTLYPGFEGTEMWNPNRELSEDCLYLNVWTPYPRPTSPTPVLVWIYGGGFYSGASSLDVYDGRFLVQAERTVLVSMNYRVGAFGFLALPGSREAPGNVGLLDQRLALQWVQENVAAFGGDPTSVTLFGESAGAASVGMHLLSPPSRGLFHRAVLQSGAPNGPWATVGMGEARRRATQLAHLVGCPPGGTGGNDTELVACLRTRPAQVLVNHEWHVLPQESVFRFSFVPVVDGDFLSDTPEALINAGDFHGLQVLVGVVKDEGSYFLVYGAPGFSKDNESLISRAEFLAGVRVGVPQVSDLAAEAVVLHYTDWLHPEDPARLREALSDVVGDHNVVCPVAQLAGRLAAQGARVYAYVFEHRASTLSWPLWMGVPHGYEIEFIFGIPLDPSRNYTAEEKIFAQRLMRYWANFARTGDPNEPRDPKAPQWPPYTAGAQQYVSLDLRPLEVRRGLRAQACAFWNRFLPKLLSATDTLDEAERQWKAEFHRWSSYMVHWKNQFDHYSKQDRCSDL
On the technique in general: In qHTS, concentration-response curves come from the screen itself.

Assay [2] shares this target. Kind of assay: Acetylcholinesterase (AChE) small molecule antagonists: fluorescence cell-based qHTS assay (AID 1347398). Note: nearly all actives have a fitted effect of over 50% in size. Note: potency is the fitted concentration of half-maximal effect. The conditions noted are these: Potency: AChE activity; outcome: AChE activity. In short, it runs like this: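 Fluorimetric cell-based assay: intact SH-SY5Y cells, 30 min compound preincubation at 37 C, acetylthiocholine substrate with thiol probe Thiolite Green, 40 min RT development, fluorescence 490/520 nm.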

Assay [3] shares this target. Briefly: Acetylcholinesterase (AChE) small molecule antagonists: enzyme-based qHTS assay with human liver microsomes (AID 1347399). Note: nearly all actives have a fitted effect of over 60% in size. Particulars: Potency: qHTS inhibition; outcome: qHTS inhibition. In short, it runs like this: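 Recombinant human AChE (50 mU/mL in the enzyme mix) and human liver microsomes (0.25 mg/mL final) were preincubated with compound and NADPH (0.25 mg/mL final) for 30 min at 37 C. Acetylthiocholine/DTNB was then added; thiocholine was read colorimetrically after 10 min at room temperature.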

For assay [4] the target is unchanged. Briefly: Acetylcholinesterase (AChE) small molecule antagonists: enzyme-based qHTS assay (AID 1347397). Note: nearly all actives have a fitted effect of over 55% in size. Particulars: Potency: AChE enzyme activity inhibition; outcome: AChE enzyme activity inhibition. In short, it runs like this: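 Absorbance-based detection of thiocholine with DTNB served as the read-out. Recombinant human AChE was exposed to compound for 30 min at RT before a 10 min RT incubation with acetylthiocholine.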
% is set by controls: 0 for no effect and ±100 for the full control effect.

For `Cc1ccc(S(=O)(=O)O)cc1C`, the Potency entry in assay [1], in assay [2] and in assay [3] was “inactive” throughout.

Turning to `N[C@@H](CCC(=O)O)C(=O)O`, the Potency entry in assay [1] and in assay [3] was “inactive” throughout.

With `CCCCCCCCS(=O)(=O)O`, the Potency result in assay [1], in assay [2] and in assay [3] was “inactive” throughout.

As for `FC(F)(F)C(Cl)Br` (stereo not drawn), the Potency result in assay [1], in assay [2] and in assay [3] was “inactive” each time.

With `CC[C@H](c1ccc(O)cc1)[C@@H](CC)c1ccc(O)cc1`, the Potency result in assay [1], in assay [2] and in assay [3] was “inactive” throughout.

In the case of `OC12N=C(c3ccccc3)SC1Cc1cc(Cl)ccc12` (stereo not drawn), the Potency entry in assay [4], in assay [2] and in assay [3] was “inactive” throughout.

On to `O=Cc1c2ccccc2c(Cl)c2ccccc12`, for which the Potency entry in assay [1], in assay [2] and in assay [3] was “inactive” each time.

On to `c1cc(N(CC2CO2)CC2CO2)ccc1OCC1CO1` (stereo not drawn), for which the Potency entry in assay [1], in assay [2] and in assay [3] was “inactive” each time.

Turning to `CCCCCCCCCCC=CC1CC(=O)OC1=O` (stereo not drawn), the Potency result in assay [1] and in assay [3] was “inactive” in each case.

For the compound `O=C(Cl)c1cc(Cl)cc(Cl)c1`, the Potency result in assay [1], in assay [2] and in assay [3] was “inactive” in each case.

Take `CCCCCCCCOC(=O)c1ccc(O)cc1`: the Potency entry in assay [1], in assay [2] and in assay [3] was “inactive” each time.

For `CCCN(CCC)C(=O)SCC`, the Potency entry in assay [1], in assay [2] and in assay [3] was “inactive” each time.

`O=C(O)CCC(=O)C(=O)O`: the Potency result in assay [1], in assay [2] and in assay [3] was “inactive” each time.

`CC(C)=NNC(N)=S`: the Potency entry in assay [1], in assay [2] and in assay [3] was “inactive” each time.

`CCn1c2ccccc2c2cc([N+](=O)[O-])ccc21`: the Potency result in assay [1], in assay [2] and in assay [3] was “inactive” in each case.

With `CCCCC(CC)COC(=O)CC#N` (stereo not drawn), the Potency result in assay [1], in assay [2] and in assay [3] was “inactive” in each case.

With `CCn1cc(C(=O)O)c(=O)c2cnc(N3CCCC3)nc21`, the activity, negative = inhibition in assay [1] was 2.45% [at 10.5 µM] (inactive). The activity change, negative = inhibition in assay [2] was 15.4% [at 10.5 µM] (inactive); in assay [3] it was -1.77% [at 10.5 µM] (inactive).

In the case of `CC(C)CC(=O)C1C(=O)c2ccccc2C1=O`, the Potency result in assay [1], in assay [2] and in assay [3] was “inactive” each time.

For the compound `CCCCOC(O)CC` (stereo not drawn), the Potency entry in assay [1], in assay [2] and in assay [3] was “inactive” throughout.

For the compound `CSc1ccc(C=O)cc1`, the Potency result in assay [4], in assay [2] and in assay [3] was “inactive” in each case.

As for `CN(C)[C@@H]1C(=O)C(C(=O)NCN2CCCC2)=C(O)[C@@]2(O)C(=O)C3=C(O)c4c(O)cccc4[C@@](C)(O)C3C[C@@H]12` (stereo partly drawn), the Potency result in assay [1], in assay [2] and in assay [3] was “inactive” each time.

Turning to `NC(=NCCCCCCN=C(N)/N=C(\N)Nc1ccc(Cl)cc1)/N=C(\N)Nc1ccc(Cl)cc1`, the Potency in assay [1] was 56.1 µM (active) and 62.9 µM (active) and inactive; in assay [2], 11.1 µM (active) and 17.7 µM (active) and 16.2 µM (active). The Potency entry in assay [3] is “inactive”.

Turning to `NC(=O)COCCN1CCN(C(c2ccccc2)c2ccc(Cl)cc2)CC1` (stereo not drawn), the Potency result in assay [4], in assay [2] and in assay [3] was “inactive” throughout.

For `C=C[Si](OC(C)=O)(OC(C)=O)OC(C)=O`, the Potency entry in assay [4], in assay [2] and in assay [3] was “inactive” throughout.

As for `C1CCSC1`, the Potency entry in assay [4], in assay [2] and in assay [3] was “inactive” throughout.

On to `Oc1ccc(O)c2c(O)cccc12`, for which the Potency entry in assay [4], in assay [2] and in assay [3] was “inactive” each time.

`Clc1cccc(C(c2ccc3nc[nH]c3c2)n2ccnc2)c1` (stereo not drawn): the Potency entry in assay [4], in assay [2] and in assay [3] was “inactive” each time.

For `C=CC(=O)OCC(Br)CBr` (stereo not drawn), the Potency entry in assay [4], in assay [2] and in assay [3] was “inactive” each time.

In the case of `CN(C)c1ccc(/C=C/c2ccc([N+](=O)[O-])cc2)cc1`, the activity change, negative = inhibition was 1.35% [at 10.5 µM] (inactive) in assay [4], 4.62% [at 10.5 µM] (inactive) in assay [2] and 1.54% [at 10.5 µM] (inactive) in assay [3].

`CCCCCCCCCCC1CO1` (stereo not drawn): the Potency result in assay [4], in assay [2] and in assay [3] was “inactive” throughout.

For the compound `COC(=O)C1CCC(C(=O)OC)CC1` (stereo not drawn), the Potency entry in assay [4], in assay [2] and in assay [3] was “inactive” in each case.

For `Nc1nc2c(ncn2COCCO)c(=O)[nH]1`, the Potency result in assay [4], in assay [2] and in assay [3] was “inactive” each time.

For the compound `CCCCCC(CO)CCC` (stereo not drawn), the Potency result in assay [4], in assay [2] and in assay [3] was “inactive” each time.

`O=C(Nc1ncc([N+](=O)[O-])s1)c1cccs1`: the Potency result in assay [4], in assay [2] and in assay [3] was “inactive” throughout.

Regarding `CC1OC1C1CCC2(C)OC2C1` (stereo not drawn), the Potency entry in assay [4], in assay [2] and in assay [3] was “inactive” each time.

For the compound `CC(=O)Nc1ccn(C2COC(COC(=O)c3ccccc3)O2)c(=O)n1` (stereo not drawn), the Potency result in assay [4], in assay [2] and in assay [3] was “inactive” each time.

Take `CC1CCC2CC1C2(C)C` (stereo not drawn): the Potency result in assay [4], in assay [2] and in assay [3] was “inactive” throughout.

Consider `CC(C)c1ccc(C=O)cc1`, for which the Potency entry in assay [4], in assay [2] and in assay [3] was “inactive” throughout.

For `CC(=O)CC(=O)Nc1ccc(S(=O)(=O)O)cc1`, the Potency result in assay [4], in assay [2] and in assay [3] was “inactive” in each case.

Take `CC1(C)C(=O)N(Cl)C(=O)N1Cl`: the Potency result in assay [4], in assay [2] and in assay [3] was “inactive” each time.

For the compound `O=C(O)c1cc(C(=O)O)cc([N+](=O)[O-])c1`, the Potency result in assay [4], in assay [2] and in assay [3] was “inactive” each time.

With `CC(O)c1ccccc1` (stereo not drawn), the Potency result in assay [4], in assay [2] and in assay [3] was “inactive” throughout.

On to `COc1cc(-c2ccc(=O)[nH]n2)ccc1OC(F)F`, for which the Potency result in assay [4], in assay [2] and in assay [3] was “inactive” throughout.

For `C/C=C/C=N/NC(=O)c1ccncc1`, the Potency entry in assay [4], in assay [2] and in assay [3] was “inactive” in each case.

For `CCCCCCCCCCN`, the Potency entry in assay [4], in assay [2] and in assay [3] was “inactive” throughout.

As for `c1c[nH]cn1`, the Potency entry in assay [4], in assay [2] and in assay [3] was “inactive” each time.

Take `CCCCCCOc1cc(C)c(O)c(C)c1C`: the Potency result in assay [4], in assay [2] and in assay [3] was “inactive” throughout.

For `O=C1OC(=O)c2ccc3c4c(ccc1c24)C(=O)OC3=O`, the Potency entry in assay [4], in assay [2] and in assay [3] was “inactive” in each case.

As to `CN1C(C(=O)Nc2ccccn2)=C(O)c2sccc2S1(=O)=O`, the Potency result in assay [4], in assay [2] and in assay [3] was “inactive” throughout.

`CN=C(NC#N)Nc1ccc(C2=NNC(=O)CC2C)cc1` (stereo not drawn): the Potency result in assay [4], in assay [2] and in assay [3] was “inactive” throughout.

As for `C=CCCCCCCCCC(=O)O`, the Potency entry in assay [4], in assay [2] and in assay [3] was “inactive” each time.

Turning to `CO[C@@H]1[C@@H](OC)[C@H](C)[C@@](O)(CC(=O)O)O[C@H]1[C@H](C)[C@H]1O[C@@]2(CC[C@@](C)([C@H]3CC[C@@](C)([C@@H]4O[C@@H]([C@H]5O[C@](C)(O)[C@H](C)C[C@@H]5C)C[C@@H]4OC4C[C@H](OC)[C@@H](OC)[C@H](C)O4)O3)O2)C[C@H](O)[C@H]1C` (stereo partly drawn), the Potency result in assay [4], in assay [2] and in assay [3] was “inactive” each time.

Take `CC(C(=O)O)c1cccc(Oc2ccccc2)c1` (stereo not drawn): the Potency entry in assay [4], in assay [2] and in assay [3] was “inactive” throughout.

For `CCCCCCCCCOC(=O)CCCCC(=O)OCCCCCCC`, the Potency entry in assay [4], in assay [2] and in assay [3] was “inactive” each time.

On to `O=C(O)c1ccccc1`, for which the Potency entry in assay [4], in assay [2] and in assay [3] was “inactive” each time.

For `c1ccc(COCc2ccccc2)cc1`, the Potency entry in assay [4], in assay [2] and in assay [3] was “inactive” in each case.

Consider `O=c1oc2cc(O)ccc2c2oc3cc(O)ccc3c12`, for which the Potency result in assay [4], in assay [2] and in assay [3] was “inactive” throughout.

As for `O=C(O)Cc1cccc(-c2cc(CCCCCCc3ccc(O[C@H]4O[C@H](CO)[C@@H](O)[C@H](O)[C@@H]4O)c(-c4cccc(CC(=O)O)c4)c3)ccc2O[C@H]2O[C@H](CO)[C@@H](O)[C@H](O)[C@@H]2O)c1`, the activity change, negative = inhibition in assay [4] is 1.01% [at 0.435 µM] (inactive); in assay [2] it was 5.75% [at 0.439 µM] (inactive); in assay [3], -1.17% [at 0.435 µM] (inactive).

For `C=CCCC=C`, the Potency entry in assay [4], in assay [2] and in assay [3] was “inactive” throughout.

In the case of `Cc1c(N)cccc1C(F)(F)F`, the Potency result in assay [4], in assay [2] and in assay [3] was “inactive” in each case.
